{"source": "PubChem BioAssay (Tox21)", "note": "Inconclusive results are not listed. A call without a number means that no potency is given here. Values without a mark were called inactive. The source made the active and inactive calls. Calls come from the whole dose curve; as a rule, active = well fitted activation curve with a large enough effect in the repeat runs; inconclusive = weak or mixed curves; inactive = flat fitted curve, though single readings scatter. Potency is the fitted concentration of half-maximal effect.", "data": [{"experiment": "Caspase-3/7 induction in HepG2 cells by small molecules, qHTS assay (AID 1346978); note: nearly all actives have a fitted effect of over 15% in size", "conditions": "HepG2 caspase-3/7 activation, Caspase-Glo luminescence, 17 h; series mostly up to 92.4 µM", "description": "National Center for Advancing Translational Sciences [NCATS] NIH Chemical Genomics Center [NCGC] U.S. Environmental Protection Agency [EPA] National Institutes of Environmental Health Sciences [NIEHS] National Toxicology Program [NTP] Assay overview: Apoptosis is a process of programmed cell death and plays a central role in the development of multicellular organisms. It is a highly regulated process and induces cell death by activating caspases, which are the members of cysteine aspartic acid-specific protease (caspase) family. Caspases involved in apoptosis are classified by their mechanism of action as initiator caspases (caspase-2, -8, -9 and -10) and executioner caspases (caspase-3, -6, and -7). Inhibition of apoptosis results in number of cancers, autoimmune diseases, inflammatory diseases and viral infection. To identify small molecule compounds that induce apoptosis, a homogeneous, luminescent Caspase-Glo 3/7 assay was used. Wild type HepG2 cells were used to screen Tox21 libraries for identifying caspase-3/7 activity inducers.\nAssay Protocol Summary: HepG2 cells were dispensed at 2,000 per well in 5uL of culture medium into white solid bottom 1536-well plates (Corning Life Sciences, Corning, NY) using a Multidrop Combi (Thermo Scientific, Waltham, MA) dispenser. The assay plates were incubated at 37 C and 5% CO2 for 5hr, and then 23nL of compounds dissolved in DMSO and positive control were transferred using a Pintool station (Wako, San Diego, CA). The assay plates were incubated at 37C and 5% CO2 for 17hr. For caspase-3/7 activity read, 4uL of Caspase-Glo 3/7 reagent (Promega Corporation, Madison, WI) was added to each well of the assay plates using Flying Reagent Dispenser (FRD, Aurora Discovery, San Diego, CA) and incubated the assay plates at room temperature for 30min. The luminescence signal was quantified using a ViewLux plate reader (Perkin Elmer, Shelton, CT).", "values": [{"smiles": "CCOC(=O)CC(C)O", "note": "(stereo not given)", "Potency": "inactive"}, {"smiles": "O=C(O)CC(=O)O", "Potency": "inactive"}, {"smiles": "Cc1cc(=O)[nH]c(=O)[nH]1", "Potency": "inactive"}, {"smiles": "NCCCC(O)(P(=O)(O)O)P(=O)(O)O", "Potency": "inactive"}, {"smiles": "O=C1c2c(O)ccc(O)c2C(=O)c2c(NCCNCCO)ccc(NCCNCCO)c21", "Potency": "4.22 µM (active)"}, {"smiles": "O=S(O)O", "caspase activation": "-0.246% [at 19 µM]"}, {"smiles": "ClC/C=C\\CCl", "Potency": "inactive"}, {"smiles": "CN1[C@@H]2CC[C@@H]1CC(OC(=O)C(CO)c1ccccc1)C2", "note": "(stereo not given in full)", "Potency": "inactive"}, {"smiles": "CCN=C1C=CC(=C(c2ccc(N(CC)CC)cc2)c2ccc(N(CC)CC)cc2)c2ccccc21", "Potency": "inactive"}, {"smiles": "CC(=O)C=O", "Potency": "inactive"}, {"smiles": "Cn1cnc2ncnc(N)c21", "Potency": "inactive"}, {"smiles": "CCCCOC(=O)C(C)CC", "note": "(stereo not given)", "Potency": "inactive"}, {"smiles": "C/C=C/c1ccc(OC)c(OC)c1", "Potency": "inactive"}, {"smiles": "CCCCCCCCCCOCC(O)CN", "note": "(stereo not given)", "Potency": "29.8 µM (active)"}, {"smiles": "COc1ccccc1C=O", "Potency": "inactive"}, {"smiles": "CN(C)c1ccc(N=Nc2ccccc2C(=O)O)cc1", "Potency": "inactive"}, {"smiles": "CCCCCCCC(OC)OC", "Potency": "inactive"}, {"smiles": "CCCCCCCOC(=O)c1ccccc1C(=O)OCCCCCCC", "Potency": "inactive"}, {"smiles": "COc1ccc(C#N)cc1", "Potency": "inactive"}, {"smiles": "NCCCCCCNCCCCCCN", "Potency": "inactive"}, {"smiles": "CCCCCCCC/C=C/CCCOC(C)=O", "Potency": "inactive"}, {"smiles": "COC(=O)NCCC[Si](OC)(OC)OC", "Potency": "inactive"}, {"smiles": "CCCCCCOc1ccc(O)cc1", "Potency": "inactive"}, {"smiles": "CCCCCCCC(C)=O", "Potency": "inactive"}, {"smiles": "c1ccc(Nc2cccc3ccccc23)cc1", "Potency": "inactive"}, {"smiles": "C=C(C)CCCC", "Potency": "inactive"}, {"smiles": "CSc1ccc2c(c1)N(CCC1CCCCN1C)c1ccccc1S2", "note": "(stereo not given)", "Potency": "30.5 µM (active)"}, {"smiles": "SCCCCCCCCS", "Potency": "inactive"}, {"smiles": "CC(C)N=C(N)/N=C(\\N)Nc1ccc(Cl)cc1", "Potency": "inactive"}, {"smiles": "CCCCCCS", "Potency": "inactive"}, {"smiles": "CCC(=O)CC(C)CC", "note": "(stereo not given)", "caspase activation": "1.2% [at 0.349 µM]"}, {"smiles": "CC(C)(C)c1cc(/C=C2\\SC(=N)NC2=O)cc(C(C)(C)C)c1O", "Potency": "inactive"}, {"smiles": "CCCCCCCCCCCCCCNCCO", "Potency": "inactive"}, {"smiles": "CNC(=S)NN", "Potency": "61.1 µM (active)"}, {"smiles": "COc1ccc(-n2nc(CCC(=O)N(C)O)cc2-c2ccc(Cl)cc2)cc1", "Potency": "inactive"}, {"smiles": "Oc1cc2ccccc2cc1O", "Potency": "inactive"}, {"smiles": "c1cc[nH]c1", "Potency": "inactive"}, {"smiles": "Cc1cccc(C)n1", "Potency": "inactive"}, {"smiles": "O=Nc1ccc(NO)cc1", "Potency": "inactive"}, {"smiles": "CC(C)c1ccccc1N", "Potency": "inactive"}]}]}
